Screens: PubChem, several laboratories
PGE2 EP2 inh = EP2 receptor (human) inhibition; P43116; C6 glioma cells expressing human EP2, cAMP TR-FRET; cells stimulated with saturating PGE2; inhibition, % at 25 µM; 0.52% of 260,000 active;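 active means percent inhibition above 40 after rounding to a whole number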;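 further: rat C6 glioma host cells with rolipram phosphodiesterase inhibitor present; the protocol text gives 20 µM as final concentration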
Target sequence (P43116 whole entry, looked up): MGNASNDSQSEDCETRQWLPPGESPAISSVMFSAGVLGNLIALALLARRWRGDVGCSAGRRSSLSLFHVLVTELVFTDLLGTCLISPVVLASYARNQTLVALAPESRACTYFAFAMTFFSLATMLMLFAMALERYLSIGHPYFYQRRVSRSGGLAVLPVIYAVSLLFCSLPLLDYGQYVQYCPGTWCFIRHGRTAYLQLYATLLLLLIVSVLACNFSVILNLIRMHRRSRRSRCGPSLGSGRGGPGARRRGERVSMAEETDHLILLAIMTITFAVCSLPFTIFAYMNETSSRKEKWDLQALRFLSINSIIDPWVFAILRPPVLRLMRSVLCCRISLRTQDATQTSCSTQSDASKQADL
CHT inh = inhibits the human high affinity choline transporter. CHT-expressing cells, membrane potential dye, choline response; stronger effect = lower value. AID 488975. 0.86% of 310,000 active. B-score at 10 µM;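 active means B-score over 3 SD under the library average, and starting fluorescence ratio not unusually high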;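 further: choline stimulus applied at its EC90 after an EC20 pre-addition; B-score computed on integrated fluorescence ratio after choline addition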
EP2 modulator = modulators of human EP2 prostaglandin E2 receptor; AID 940; EP2-expressing cells, cAMP HTRF FRET, PGE2 co-stimulation; P43116; induction, % at 25 µM; 0.83% of 260,000 active;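 active means compounds whose cAMP rise, as percent of the full-agonist control response, exceeds 60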;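 further: rat C6 glioma line stably carrying human EP2 under a CMV promoter; the protocol text gives 20 µM as final concentration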
CHT allo act = allosteric activators of human choline transporter CHT | B-score at 10 µM | 0.49% of 310,000 active | Q9GZV3 | CHT-expressing cells, membrane potential dye, choline EC20; stronger effect = higher value; LV-AA mutant CHT in HEK293 cells;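 active means initial fluorescence not abnormally high and integrated response B-score, plate-corrected, over 3 SD above library mean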
Each line names hits and unclear results; the compound was inactive in the other large screens. Compounds with a hit are over-represented: about 2% of the library has one in this group of screens.

C/C(=N\NC(=O)c1c(C)nc2ccccn12)c1ccc(C(C)(C)C)cc1	none (no result: PGE2 EP2 inh, EP2 modulator)
Cc1cccc(Oc2nc(-c3ccncc3)nc3ccccc23)c1	EP2 modulator 71.2
O=C(CSc1nnc2c(n1)[nH]c1ccc(Cl)cc12)Nc1ccc(Cl)cc1	none (no result: CHT inh, CHT allo act)
Cc1cccc(Nc2nc(N)c([N+](=O)[O-])c(NCc3ccco3)n2)c1	EP2 modulator 62.1
COc1ccc2cc(C)c3nn(CC(=O)NCc4cccs4)c(=O)n3c2c1	none (no result: PGE2 EP2 inh, CHT inh, CHT allo act)
COc1ccc(-c2csc(N(CCCN(C)C)C(=O)c3ccccc3Cl)n2)cc1	CHT inh -8.77 (no result: PGE2 EP2 inh, EP2 modulator)
Nc1cc2c(nc3c4ccccc4c(N)cc3[n+]2-c2cccc3ccccc23)c2ccccc12 (tested in a mixture with another compound)	PGE2 EP2 inh 54.4 (no result: CHT inh, CHT allo act)
O=C(N/N=C/c1ccccc1)NC1CCCCC1	EP2 modulator 63.9
O=C(O)c1cc([N+](=O)[O-])ccc1C(=O)Nc1ccccc1	EP2 modulator 61.2
O=C(CSc1n[nH]c(-c2cccnc2)n1)Nc1ccccc1	none
Cc1ccc(C(=O)c2no[n+]([O-])c2C(=O)c2ccc(C)cc2)cc1	PGE2 EP2 inh 49.8
CCn1c(SCC(=O)N2CCCC(C)C2)nnc1-c1ccco1 (stereo unspecified)	EP2 modulator 71.1
CC(C)Sc1nc(N2CCCC2)c2c(c1C#N)CC(C)(C)OC2	EP2 modulator 63.2
COc1ccc(OCC(=O)Nc2ncc(Cc3cccc(C)c3)s2)cc1	none (no result: CHT inh, CHT allo act)
O=C(Nc1cc(Cl)ccc1N1CCOCC1)c1cc2ccccc2o1	EP2 modulator 81.5
O=C(CN1C(=O)c2ccccc2C1=O)[C@@H](O)CN1C(=O)c2ccccc2C1=O	PGE2 EP2 inh 46.1 (no result: CHT inh, CHT allo act)
O=C(CN(c1cccc(C(F)(F)F)c1)S(=O)(=O)c1ccc(Cl)c([N+](=O)[O-])c1)NCc1ccccc1	none
CC(C)Cc1nc2oc3c(NCC(C)O)ncnc3c2c2c1CCCC2 (stereo unspecified)	CHT inh -7.58
O=C(O)c1ccccc1-c1ccccc1C(=O)c1ccccc1	none (no result: CHT inh, CHT allo act)
Cc1cc(C(=O)NCC(=O)OCC(=O)N(C2CCCCC2)C2CCCCC2)ccc1[N+](=O)[O-]	EP2 modulator 63.1
Nc1ncnc2c1ncn2[C@@H]1O[C@H](COP(=O)(O)OP(=O)(O)OP(=O)(O)O)[C@@H](O)[C@H]1O	none (no result: PGE2 EP2 inh, EP2 modulator)
COc1ccc(-n2ncc3c(SCC(=O)Nc4cc(OC)cc(OC)c4)ncnc32)cc1	none (no result: CHT inh, CHT allo act)
COc1cc(O)c(CC=C(C)C)c(O)c1C(=O)CCc1ccc(O)cc1	PGE2 EP2 inh 75.8
CCOc1ccc2nc(SCC(=O)NC(C)CC)c(C#N)cc2c1 (stereo unspecified)	none (no result: CHT inh, CHT allo act)
Cn1c(SCc2nc(-c3ccccc3)no2)nnc1-c1ccco1	none
CCOC(=O)c1c(-c2ccc(CC)cc2)csc1N	EP2 modulator 93.8 (no result: CHT inh, CHT allo act)
CCC1=C(C[C@H]2NCCc3ccccc32)C[C@H]2c3cc(OC)c(OC)cc3CCN2C1	PGE2 EP2 inh 53.1 (no result: CHT inh, CHT allo act)
Cc1cc(Nc2ccccc2)nc2cc(O)ccc12	none
C[C@H]1[C@H](O)[C@@H](C)C=CC=CC=CC=CC=CC=CC=C[C@H](O[C@H]2O[C@@H](C)[C@H](O)[C@@H](N)[C@@H]2O)C[C@@H]2O[C@@](O)(C[C@@H](O)C[C@@H](O)[C@@H](O)CC[C@@H](O)C[C@@H](O)CC(=O)O[C@H]1C)C[C@H](O)[C@H]2C(=O)O	PGE2 EP2 inh 42.5 (no result: CHT inh, CHT allo act)
COCCn1c(=O)c2ccccc2c2ccccc2c1=O	none
NC(N)=N[C@@H]1C(O)[C@H](N=C(N)N)[C@@H](O)C(O)[C@H]1O (stereo partly specified)	PGE2 EP2 inh 51.3 (no result: CHT inh, CHT allo act)
CC1CCCCN1CCCNC(=O)CN1C(=O)CSc2ccc(S(=O)(=O)N3CCOCC3)cc21 (stereo unspecified)	none (no result: PGE2 EP2 inh, EP2 modulator)
COc1ccc(S(=O)(=O)N2CCC(C(=O)NC(C)(C)C)CC2)cc1C	none (no result: CHT inh, CHT allo act)
O=C(O)C1CC=CCC1C(=O)Nc1ccc(C(=O)N2CCOCC2)cc1 (stereo unspecified)	none (no result: CHT inh, CHT allo act)
CCOC(=O)c1c(-c2ccc(C)cc2)csc1NC(=O)CC	EP2 modulator 78.2 (no result: CHT inh, CHT allo act)
OCc1ccncc1.OCc1ccncc1.[Cl][Pt]([Cl])([Cl])[Cl]	PGE2 EP2 inh 69.0 (no result: CHT inh, CHT allo act)
CC(=O)Oc1c(/C=C(\C#N)C(N)=O)[nH]c2ccccc12	PGE2 EP2 inh 94.9 (no result: CHT inh, CHT allo act)
O=C(Nc1ccccc1)c1sccc1Oc1ccc([N+](=O)[O-])cc1F	EP2 modulator 63.2
O=C1NC(=O)/C(=C/c2ccccc2Oc2ccc(Cl)cc2)S1	none
Cc1ccccc1N1CCN(C2CCCN(C(=O)c3csc(C(C)C)n3)C2)CC1 (stereo unspecified)	none (no result: PGE2 EP2 inh, EP2 modulator)
CCOCc1nnc(NC(=O)Cn2c3c(c4ccccc42)CCC3)s1	none (no result: CHT inh, CHT allo act)
O=C(OCCNC(=O)c1cc2ccccc2oc1=O)c1cccnc1	EP2 modulator 64.3
CCN=C(Nc1cccc(F)c1)SC1CC(=O)N(c2ccc(OC)cc2)C1=O (stereo unspecified)	none
CCN1CCCC1CNC(=O)C(=O)Nc1cccc(C)c1 (stereo unspecified)	none (no result: CHT inh, CHT allo act)
Cc1ccc(C(=O)c2ccc(C)cc2)cc1	none
Cc1oc2c(c1C(=O)c1ccccc1)C(=O)C(=O)c1ccccc1-2	PGE2 EP2 inh 57.2
COc1cccc(CN(C)C(=O)c2cc(COc3c(F)cccc3F)on2)c1	none
